The text below walks through data of PubChem BioAssay (EPA / NIEHS).

Assay [1] in a line: ACEA_AR_agonist_AUC_viability: ACEA Biosciences xCELLigence Real-Time Cell Analysis on Androgen Receptor Agonism for Viability (AID 2283775).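 As to AC50: viability read 80 hours after compound addition.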 A digest of the protocol:
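22Rv1 cells; impedance growth kinetics; 8-pt 1:4 dilutions from 100 uM top final, ≤0.5% DMSO; n = 2; 80 h read; AUC viability, loss-of-signal vs DMSO.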

Assay [2] in a line: ACEA_AR_antagonist_AUC_viability: ACEA Biosciences xCELLigence Real-Time Cell Analysis on Androgen Receptor Antagonism for Viability (AID 2283776).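 Also: 22Rv1 human prostate cancer cells growing on impedance electrode plates; area under impedance growth curve at 80 h after dosing as viability; hits lower the growth signal relative to DMSO meaning cytotoxicity.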 In a few lines:
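Real-time electrical impedance tracks 22Rv1 proliferation after continuous compound exposure (top 100 uM final, 1:4 steps, 8 concentrations). The 80 h area-under-curve serves as the cytotoxicity readout relative to DMSO.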

The test system of assay [3] is zebrafish Estrogen Receptor (ESR2B), gene 317733. Briefly: ATG_zfER2b_XSP1: Attagene TRANS-FACTORIAL Multi-Species (XSP1) HepG2 Assay for zebrafish Estrogen Receptor (ESR2B) (AID 2283773). A digest of the protocol: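 Human hepatoma HepG2, transiently transfected with multi-reporter units; exogenous zebrafish ESR2B-Gal4 activity measured. Exposure 24 h alongside 3 nM 6-alpha-fluorotestosterone to partly stimulate AR.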

Assay [4] has as its system frog Estrogen Receptor (ESR2), gene 100174814. Nature of the assay: ATG_frER2_XSP1: Attagene TRANS-FACTORIAL Multi-Species (XSP1) HepG2 Assay for frog Estrogen Receptor (ESR2) (AID 2283774). A digest of the protocol: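 Multiplexed TRANS-format reporter assay in human hepatoma HepG2: chimeric nuclear receptor-Gal4 activity reported as mRNA induction at 24 h, detected by fluorescent RT-PCR products on capillary electrophoresis and fitted upward from DMSO baseline.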

Assay [5] relates to frog Estrogen Receptor (ESR1), gene 398734. Nature of the assay: ATG_frER1_XSP1: Attagene TRANS-FACTORIAL Multi-Species (XSP1) HepG2 Assay for frog Estrogen Receptor (ESR1) (AID 2283777). In a few lines: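 After transient transfection and 24 h compound treatment, total RNA from HepG2 cells was reverse-transcribed, amplified, FAM-labeled and resolved by capillary electrophoresis. Signal increases were fitted against DMSO controls.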

The subject of assay [6] is zebrafish Estrogen Receptor (ESR2A), gene 317734. Briefly: ATG_zfER2a_XSP1: Attagene TRANS-FACTORIAL Multi-Species (XSP1) HepG2 Assay for zebrafish Estrogen Receptor (ESR2A) (AID 2283778). In a few lines:
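Gain-of-signal reporter transcription readout from GAL4-UAS units in transiently transfected HepG2 cells, 24 h exposure, 3 nM 6-alpha-fluorotestosterone co-present. Detection by RT-PCR with capillary electrophoresis fluorescence.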

The target in assay [7] is chicken Estrogen Receptor (ESR1), ESR1 (gene 396099) (UniProt P06212). Briefly: ATG_chERa_XSP1: Attagene TRANS-FACTORIAL Multi-Species (XSP1) HepG2 Assay for chicken Estrogen Receptor (ESR1) (AID 2283779). In a few lines:
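Gain-of-signal reporter transcription, relative to DMSO, was scored in transiently transfected HepG2 cells after a 24 h dose. Fluorescence intensity of amplified, digested reporter cDNA fragments served as the endpoint.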

Assay [8] concerns the target Estrogen receptor (Homo sapiens) (UniProt P03372). Briefly: ATG_hERa_XSP1: Attagene TRANS-FACTORIAL Multi-Species (XSP1) HepG2 Assay for human Estrogen Receptor (ESR1) (AID 2283780). A digest of the protocol: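 Reporter transcripts from multiplexed GAL4-UAS units driven by NR-Gal4 chimeras in transiently transfected HepG2 were measured by RT-PCR with capillary electrophoresis 24 h post-dose, with 3 nM 6-alpha-fluorotestosterone present; gain-of-signal relative to DMSO.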

Assay [9] deals with turtle Estrogen Receptor (ESR1), gene 101933533. Briefly: ATG_trERa_XSP1: Attagene TRANS-FACTORIAL Multi-Species (XSP1) HepG2 Assay for turtle Estrogen Receptor (ESR1) (AID 2283781). How it is done:
ATG_XSP1_multi-species_TRANS is a cell-based, multiplexed assay created by modifying the existing Attagene TRANS-FACTORIAL system to include a panel of nuclear receptors from some or all the following species: human (Homo sapiens), mouse (Mus musculus), frog (Xenopus laevis), zebrafish (Danio rerio), chicken (Gallus gallus), and turtle (Chrysemys picta). The ECOTOX-FACTORIAL format uses HepG2, a human liver cell line, with measurements taken at 24 hours after chemical dosing in a 24-well plate. Xsp1 included 3 nM 6-alpha-fluorotestosterone to partially stimulate the androgen receptor.ATG_trERa_XSP1 is one of 29 assay components measured or calculated from the ATG_XSP1_multi-species_TRANS assay. It is designed to make measurements of mRNA induction, a form of inducible reporter, as detected with fluorescence intensity signals by Reverse transcription polymerase chain reaction (RT-PCR) and Capillary electrophoresis technology.The assay endpoint ATG_trERa_XSP1 was analyzed in the positive analysis fitting direction relative to DMSO as the negative control and baseline of activity. […] Furthermore, this assay endpoint can be referred to as a primary readout, because this assay has produced multiple assay endpoints where this one serves a reporter gene function. […]

Assay [10] can be described thus: ACEA_ER_AUC_viability: ACEA Biosciences xCELLigence Real-Time Cell Analysis on Estrogen Receptor Agonism for Viability (AID 2283782).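 Also: hit means loss of impedance signal meaning reduced cell growth or viability.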 In a few lines:
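Continuous-exposure impedance cell analysis uses T-47D cells in charcoal-stripped serum, eight 1:4 dilutions topping at 100 uM final, biological duplicate. Area under the growth curve at 80 h is fitted against DMSO baseline.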

Results filed as inconclusive are left out. Calls of active or inactive are those of the source. The calls were made as follows: active = hit-call score of the fitted dose curve at least 0.9, where 1 is the maximum; inconclusive = response in the unintended direction; inactive = score below 0.9.

chicken Estrogen Receptor (ESR1), ESR1 (gene 396099), sequence (P06212 whole entry, looked up, the tested form may be a part): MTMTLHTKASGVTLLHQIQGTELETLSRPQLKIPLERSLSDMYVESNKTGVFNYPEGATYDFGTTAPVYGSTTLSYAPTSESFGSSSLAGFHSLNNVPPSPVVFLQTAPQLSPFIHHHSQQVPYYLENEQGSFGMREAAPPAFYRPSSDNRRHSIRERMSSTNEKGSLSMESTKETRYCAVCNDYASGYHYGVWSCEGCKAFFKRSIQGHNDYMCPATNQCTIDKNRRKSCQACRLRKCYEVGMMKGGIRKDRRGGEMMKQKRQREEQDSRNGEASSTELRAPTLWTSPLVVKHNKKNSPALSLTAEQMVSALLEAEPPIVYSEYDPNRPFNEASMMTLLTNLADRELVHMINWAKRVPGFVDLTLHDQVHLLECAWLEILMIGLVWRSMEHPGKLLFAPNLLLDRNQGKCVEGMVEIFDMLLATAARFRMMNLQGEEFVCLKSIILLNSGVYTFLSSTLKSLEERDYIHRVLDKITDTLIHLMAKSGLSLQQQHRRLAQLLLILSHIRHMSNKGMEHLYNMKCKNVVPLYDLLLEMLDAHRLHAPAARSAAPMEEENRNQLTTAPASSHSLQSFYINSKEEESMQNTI
Estrogen receptor (Homo sapiens), sequence (P03372 whole entry, looked up, the tested form may be a part): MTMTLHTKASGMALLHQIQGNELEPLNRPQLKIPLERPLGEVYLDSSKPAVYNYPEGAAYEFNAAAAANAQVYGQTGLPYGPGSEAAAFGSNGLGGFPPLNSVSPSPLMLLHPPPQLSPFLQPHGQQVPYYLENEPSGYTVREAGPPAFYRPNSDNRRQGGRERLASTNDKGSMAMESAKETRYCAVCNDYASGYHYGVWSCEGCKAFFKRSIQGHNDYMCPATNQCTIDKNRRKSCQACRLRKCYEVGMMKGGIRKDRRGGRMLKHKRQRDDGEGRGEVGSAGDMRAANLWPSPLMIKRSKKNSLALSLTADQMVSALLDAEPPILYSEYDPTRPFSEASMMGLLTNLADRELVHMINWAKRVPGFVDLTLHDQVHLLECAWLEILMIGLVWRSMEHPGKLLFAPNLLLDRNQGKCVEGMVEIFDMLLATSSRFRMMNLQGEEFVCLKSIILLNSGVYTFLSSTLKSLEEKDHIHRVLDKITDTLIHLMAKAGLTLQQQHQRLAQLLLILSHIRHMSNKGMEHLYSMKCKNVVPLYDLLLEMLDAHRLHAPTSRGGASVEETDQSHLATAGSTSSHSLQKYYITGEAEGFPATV

Take `O=C1OC(=O)C2C3C=CC(C3)C12` (stereo not given): the call in assay [1] and in assay [2] was inactive.
The term AC50 denotes the concentration at which the activity in the assay is half-maximal. Consider `O=P(OC(CCl)CCl)(OC(CCl)CCl)OC(CCl)CCl`, for which the AC50 is 20.8 µM (active) in assay [3]; 26 µM (active) in [4]; 31.8 µM (active) in assay [1]; 29.8 µM (active) in [2]; 3.06 µM (active) in assay [5]; 3.85 µM (active) in assay [7]. In addition, the figures for the AC50 in assay [8] and in assay [9] were 2.78 µM (active) and 5.66 µM (active), respectively. In addition, the compound was classed as inactive in [6] and in assay [10].
Consider `O=C(NS(=O)(=O)/C=C/c1ccccc1)c1ccc(F)cc1Cl`, for which the AC50 was 5.76 µM (active) in assay [1] and 13.1 µM (active) in [2].
`CC1=CC(=O)CC(C)(C)C1`: the compound was called inactive in assay [1] and in [2].
Consider `CNCc1ccc(NC(=O)c2c[nH]c3c2C(=O)CCC3)cc1`, for which the AC50 in assay [1] is 50 µM (active); in [2], 67 µM (active).
As for `CC(=O)OCCC(C)C`, the call in assay [1] and in assay [2] was inactive.
On to `O=C(O)c1cccc(N(Cc2cccnc2)c2ccc(OC(F)F)c(OC(F)F)c2)c1`, for which the AC50 in assay [1] is 88.2 µM (active); in assay [2], 76.9 µM (active).
For `O=C(CCCCCCCCc1cccnc1)N1CCC(C=C(c2ccccc2)c2ccccc2)CC1`, the AC50 in assay [1] was 11.4 µM (active); in [2] it was 12.1 µM (active).
`CC(C)CCO`: the compound was classed as inactive in [1] and in assay [2].
Take `CC[C@H]1OC(=O)[C@H](C)[C@@H](O[C@H]2C[C@@](C)(OC)[C@@H](O)[C@H](C)O2)[C@H](C)[C@@H](O[C@@H]2O[C@H](C)C[C@H](N(C)C)[C@H]2O)[C@](C)(O)C[C@@H](C)C(=O)[C@H](C)[C@@H](O)[C@]1(C)O`: the compound was classed as inactive in assay [1].
On to `O=C(O)CC(O)C(=O)O` (stereo not given), for which the compound was classed as inactive in assay [1] and in assay [2].
For the compound `CC(=O)c1ccc2c(c1)[C@H](NC(=O)c1ccc(F)cc1)[C@@H](O)C(C)(C)O2`, the call in [1] and in [2] was inactive.
On to `COc1ccc(/C=C/S(=O)(=O)NC(=O)c2ccc(C)cc2Cl)cc1`, for which the figures for the AC50 in assay [1] and in assay [2] were 16.3 µM (active) and 22.7 µM (active), respectively.
For the compound `O=C(O)CCN(C1(C(=O)NO)CCCC1)S(=O)(=O)c1ccc(Oc2ccc(F)cc2)cc1`, the compound was classed as inactive in [1] and in assay [2].
With `CCCCC(CC)COC(=O)CCCCCCCCC(=O)OCC(CC)CCCC` (stereo not given), the outcome in assay [1] was inactive.
`CC(C)CC(C)(O)C#CC(C)(O)CC(C)C` (stereo not given): the compound was classed as inactive in assay [1] and in [2].
`Cc1[nH]cnc1C[C@H]1CCc2c(C)c3ccccc3n2C1=O`: the values for the AC50 in [1] and in assay [2] were 44.5 µM (active) and 50.1 µM (active), respectively.
Turning to `CC1(C)C(=O)N(Br)C(=O)N1Br`, the compound was called inactive in [1] and in assay [2].
As for `CC/C(=C\C(=N/O)C(N)=O)C(C)[N+](=O)[O-]` (stereo not given), in assay [1], the compound was called inactive. Further, the AC50 in assay [2] was 74.2 µM (active).
With `CC(C)=CCCC(C)=CC=O`, the compound was classed as inactive in assay [1] and in assay [2].
With `COc1ccc(-n2nc(C(F)F)cc2-c2ccc(S(C)=O)cc2)cc1` (stereo not given), the call in assay [1] and in assay [2] was inactive.
For `CCN(C(=O)c1cc(C)cc(OC[C@H](C)Nc2ccncc2)c1)C(C)C`, the AC50 is 33.8 µM (active) in assay [1] and 11.2 µM (active) in assay [2].
In the case of `Nc1nc2ncc(CNc3ccc(C(=O)N[C@@H](CCC(=O)O)C(=O)O)cc3)nc2c(=O)[nH]1`, the call in assay [1] and in [2] was inactive.
Take `CCCN(C1CCN(C(=O)C2CCNCC2)CC1)[C@@H]1CCc2ccc(OC)cc2C1`: the AC50 was 75 µM (active) in assay [1] and 50 µM (active) in [2].
As for `NC(=O)NO`, the compound was classed as inactive in assay [1] and in assay [2].
Regarding `CC(C)=CCC/C(C)=C/CO`, the AC50 in assay [1] is 33 µM (active); in assay [2], 25.6 µM (active).
Consider `Fc1ccccc1[C@@H](F)COC1CCC(Nc2ncnc3[nH]ncc23)CC1` (stereo not given in full), for which the AC50 in assay [1] was 63.2 µM (active); in assay [2], 50 µM (active).
